# Reference: PubChem BioAssay AID1645860 (Buhrlage Lab, Dana-Farber Cancer Institute and Novartis …, 2021)
# Among all 47,000 compounds or so, about 2,500 (5.3%) were called active. For the sample, actives were picked, then their nearest neighbours and some compounds at random. A number with no mark means an inactive call. Cut-off read from the data, not from the text of the source: active = inhibition above about 30%; inactive = the rest.
# Target: Ubiquitin carboxyl-terminal hydrolase 30 (Homo sapiens) (UniProt Q70CQ3)
# Sequence (Q70CQ3 whole entry, looked up): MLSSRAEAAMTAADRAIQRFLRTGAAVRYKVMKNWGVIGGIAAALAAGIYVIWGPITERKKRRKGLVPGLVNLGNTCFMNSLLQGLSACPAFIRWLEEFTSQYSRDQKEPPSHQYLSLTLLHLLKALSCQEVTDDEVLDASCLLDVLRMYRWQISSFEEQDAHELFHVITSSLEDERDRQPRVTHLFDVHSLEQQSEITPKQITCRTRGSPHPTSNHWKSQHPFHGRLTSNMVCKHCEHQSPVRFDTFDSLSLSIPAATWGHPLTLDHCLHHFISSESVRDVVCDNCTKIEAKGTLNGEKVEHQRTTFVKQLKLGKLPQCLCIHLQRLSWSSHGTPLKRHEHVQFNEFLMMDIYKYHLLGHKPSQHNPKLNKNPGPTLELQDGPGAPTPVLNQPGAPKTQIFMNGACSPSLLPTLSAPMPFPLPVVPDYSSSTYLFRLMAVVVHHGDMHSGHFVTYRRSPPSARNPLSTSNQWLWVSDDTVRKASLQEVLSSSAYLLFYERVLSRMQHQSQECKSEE
# Test: inhibitors of human USP30 deubiquitinase (AID 1645860)
# Conditions: purified USP30, Ub-rhodamine cleavage fluorescence; at 25 µM; stronger effect = higher value
row,SMILES,inhibition
1,Cc1ccc(F)cc1NC(=O)CN(C)Cc1ccc2c(c1)OCO2,-0.987%
2,CC(=O)c1cccc(NC(=O)c2cccc(-c3nc(-c4ccccc4)no3)c2)c1,-9.31%
3,COCCn1cnc2c(-c3ccccc3)cn(CC(=O)NCc3ccccc3)c2c1=O,-28.3%
4,COc1cc(Cn2cnc3c([nH]c4ccc(Br)cc43)c2=O)cc(OC)c1,57.3% (active)
5,Cc1cc(NC(=O)COC(=O)c2cccc(C)c2O)ccc1Br,6.49%
6,Cc1nc(C2CCN(C(=O)C(C)(C)C)CC2)cc(N2CC3(CCOCC3)OC2=O)n1,6.69%
7,CC1CCN(S(=O)(=O)N2CCCC(C(=O)Nc3cc(F)ccc3F)C2)CC1 (stereo not given),18.2%
8,COc1ccc(CNC(=O)c2ccccc2-c2ncc(-c3ccccc3)o2)cc1,-5.92%
9,O=C(Cc1ccc(F)cc1)Nc1ccccc1Cc1ccccc1,27.2%
10,CN(c1ccccc1)c1nc(=O)n(CC(=O)Nc2ccc3c(c2)OCCO3)c2ccccc12,42.3% (active)
11,O=S(=O)(Nc1cccc(O)c1)c1ccc2oc3ccc(S(=O)(=O)Nc4cccc(O)c4)cc3c2c1,42.9% (active)
12,CCc1ccc(-n2c(=O)c3ccccc3n(CC(=O)NCCC3=CCCCC3)c2=O)cc1,41% (active)
13,CN1[C@@H](CCC(=O)N2CCc3ccccc32)CNC(=O)[C@@H]2[C@H]1CCN2Cc1ncc[nH]1,-9.99%
14,CCOC(=O)N1CCC(NC(=O)CCc2ccccc2)CC1,11.3%
15,CNC(=O)NC1CCN(c2nc3cccnc3n(Cc3ccc(C)cc3)c2=O)CC1,-0.331%
16,NC(=Nc1cccnc1)c1ccc2ccccc2n1,4.02%
17,Cc1ccc(N(C)C(=O)CCn2cnc3ccccc3c2=O)cc1,-5.01%
18,O=c1[nH]c2c(-c3ccccn3)nsc2c(=O)n1Cc1cccnc1,2.65%
19,Cc1ccc(CS(=O)(=O)N2CCC(C(=O)N3CCC(C)CC3)CC2)cc1,9.43%
20,CCN1CCC2(CC1)OC(=O)C(C)=C2C(=O)NCc1ccccc1OC,3.07%
21,O=S(=O)(c1ccc(Cl)c(-c2nnc(-c3ccccc3)o2)c1)N1CCOCC1,8.47%
22,COc1ccc(NC(=O)C(C)c2c(C)n[nH]c2C)cc1 (stereo not given),23.5%
23,Cc1c(C(=O)O)[nH]c2ccccc12,-68.1%
24,COc1ccc(-c2noc(C3(c4ccccc4)CCOCC3)n2)cc1,32.8% (active)
25,CCC(Oc1ccccc1)C(=O)NCc1ccc2c(c1)OCO2 (stereo not given),21.1%
26,O=C(OCC(=O)N1CCc2ccccc21)c1cccc([N+](=O)[O-])c1,-2.1%
27,Cc1cc(C)nc(N(C(=O)C2CC2)c2ccc(OC(F)(F)F)cc2)n1,-22.9%
28,Cc1cccc(S(=O)(=O)NCCc2cn(C)c3ncccc23)c1,-9.95%

row,SMILES,inhibition
1,CNc1nc(C2CCCN(C(=O)C3CCCCC3)C2)nc2c1CNCC2 (stereo not given),-11.2%
2,COc1ccc(CCNC(=O)Cn2c(=O)n(CC3CCC(C(=O)NC4CCCC4)CC3)c(=O)c3ccccc32)cc1OC (stereo not given),16.9%
3,O=c1ccc(-c2nc(-c3cnccn3)no2)cn1Cc1cccc(Br)c1,-4.12%
4,O=C(Nc1nnc(-c2cccc([N+](=O)[O-])c2)o1)C1CCN(S(=O)(=O)c2ccc3c(c2)CCC3)CC1,40.6% (active)
5,Cc1ccc(NC(=O)CCn2cnc3c2c(=O)n(C)c(=O)n3C)cc1,1.79%
6,Cc1ccc(Cc2nnc(C(=O)NC(C)c3ccccc3)o2)cc1 (stereo not given),-0.465%
7,CSCc1cc(N2CCOCC2)nc(-c2ccccn2)n1,23.5%
8,COc1ccc(CNC(=O)c2[nH]nc3c2CCc2ccccc2-3)cc1,49.8% (active)
9,COC(=O)c1ccc(C2c3[nH]c4ccccc4c3C[C@H]3C(=O)N(CC4CCCO4)CC(=O)N23)cc1 (stereo not given in full),-26.4%
10,CCN(CC)c1ccc(C2C3=C(CC(C)(C)CC3=O)Nc3ccccc3N2C(=O)Cc2ccccc2)cc1 (stereo not given),-64.2%
11,O=C(Nc1c(C(=O)N2CCOCC2)oc2ccccc12)c1ccccc1F,10.2%
12,CCC(=O)c1ccc(OCC(=O)Nc2ccc3c(c2)CCC3)cc1,-0.468%
13,COC[C@H]1C[C@@H]2CN(S(=O)(=O)c3ccc(F)cc3)C(C)[C@H]1N2C (stereo not given in full),-8.47%
14,COc1ccc(-n2c(SCC(=O)OC(C)C)nnc2-c2ccccn2)cc1,16.8%
15,O=C(Cc1cccc2ccccc12)Nc1nc2ccc(F)cc2s1,53.9% (active)
16,CC(C)c1noc2ncc(-c3nnc(C4CC4)o3)cc12,-9.16%
17,O=C1C(O)=C(c2ccc(O)c(O)c2)C(=O)C(O)=C1c1ccccc1,50.5% (active)
18,COc1cccc(NC(=O)c2nnn(Cc3nc(-c4cccc(C)c4)oc3C)c2N)c1,-2.05%
19,COc1ccc(NS(=O)(=O)c2cc(NC(=O)CC(=O)c3ccc([N+](=O)[O-])cc3)ccc2C)cc1,29.7%
20,C=C1CCC2[C@](C)(CCC[C@]2(C)C(=O)OC)[C@H]1CCc1ccoc1C[N+](C)(C)Cc1ccccc1 (stereo not given in full),72.7% (active)
21,Cc1cccc(-c2nnc(-c3cccc(S(=O)(=O)N4CCCC4)c3)o2)c1,10.5%
22,COc1ccc(NC(=O)CSc2cn(CC(=O)N3CCCC3)c3ccccc23)cc1,18.7%
23,Cc1cccc(NC(=O)c2ccc(N3CCC(C)CC3)c([N+](=O)[O-])c2)c1C,-29.1%
24,O=C(c1cc2occc2c(Nc2ccc(F)cc2)n1)N1CCN(C(=O)c2ccco2)CC1,32.6% (active)
25,O=C(CCN1C(=O)c2cccnc2Sc2ccccc21)Nc1cc(F)ccc1F,14.9%
26,CC(=O)C[n+]1cc(-c2ccc(C)cc2)n2c1CCC2,5.82%
27,CN1C(=O)C(C)(C)COc2ccc(NS(=O)(=O)c3ccccc3Cl)cc21,0.732%
